AmpC no deterg – AmpC beta-lactamase inhibition without detergent. P00811. AmpC nitrocefin hydrolysis, absorbance 480 nm, 0.0001% Triton. Potency, µM (titrated, usually from 57.1 µM), actives largely listed as inhibitors. hit rate 0.52% among 330,000. AID 485341; note: nearly all actives have a fitted effect of over 20% in size
Target sequence (P00811 whole entry, looked up): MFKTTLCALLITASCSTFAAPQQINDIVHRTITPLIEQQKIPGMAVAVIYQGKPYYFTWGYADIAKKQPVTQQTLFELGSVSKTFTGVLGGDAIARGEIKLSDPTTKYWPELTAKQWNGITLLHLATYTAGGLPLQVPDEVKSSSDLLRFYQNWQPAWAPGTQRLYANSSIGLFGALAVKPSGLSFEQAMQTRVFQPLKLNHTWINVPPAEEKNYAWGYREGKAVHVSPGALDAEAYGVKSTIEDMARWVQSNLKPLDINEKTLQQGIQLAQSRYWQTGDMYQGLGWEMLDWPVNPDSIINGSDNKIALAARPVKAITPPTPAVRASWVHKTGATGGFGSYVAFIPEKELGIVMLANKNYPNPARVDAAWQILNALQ
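20 mM phosphate pH 7.0 + 0.01% (detergent screen) or 0.0001% Triton X-100; 5.3 nM AmpC reagent; cpd preinc 15 min RT; nitrocefin (800 uM stock) to start; A480 q20 s × 4 min; Activity was normalised to no-enzyme and no-compound control wells.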
Sm TGR block – blocks Schistosoma mansoni thioredoxin glutathione reductase | Potency, µM (top dose mostly 114 µM), usual class: inhibitors | hit rate 3% among 360,000 | purified TGR, DTNB reduction, TNB absorbance 405 nm | Q962Y6; note: nearly all actives have a fitted effect of over 60% in size
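First, TGR (20 nM dispensed) and NADPH were mixed with compound. Second, a 15 min room-temperature incubation followed. Third, further NADPH and then DTNB were added to start the reaction. Finally, TNB absorbance was monitored kinetically.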
AmpC inh detg – blocks E. coli AmpC beta-lactamase in detergent assay. P00811. AmpC hydrolysis of nitrocefin, absorbance 480 nm, 0.01% Triton. Potency, µM (top dose mostly 114 µM), usual class: inhibitors. hit rate 0.041% among 370,000; note: nearly all actives have a fitted effect of over 25% in size
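AmpC (5.3 nM in the dispensed reagent) in 20 mM phosphate pH 7.0 with 0.01% (detergent screen) or 0.0001% Triton X-100 was preincubated with compounds for 15 min at room temperature. Nitrocefin was then added from an 800 uM solution, and hydrolysis was followed at 480 nm.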
RE007 growth inh – less growth of the S. pombe RE007 Vpr strain; S. pombe RE007 Vpr strain, BacTiter-Glo ATP luminescence, 24 h; Potency, µM (titrated, usually from 92.2 µM), most hits filed as inhibitors; hit rate 0.21% among 360,000; active = well fitted falling curve with a large enough effect; inconclusive = small, poorly fitted or top-dose-only effect; inactive = no such curve, though single readings can be large or run the other way; note: nearly all actives have a fitted effect of over 50% in size
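Fission yeast strain RE007, carrying one chromosomally integrated HIV-1 vpr copy, was seeded at OD 0.01 in PMG+AL medium with 23 nL pinned compound. After 24 h at 30 °C and 99% humidity, viability was read by BacTiter-Glo luminescence.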
SARS PLP yeast – inhibitors of SARS-CoV papain-like protease in yeast; hit rate 0.19% among 330,000; S. cerevisiae expressing SARS-CoV PLpro, growth rescue; Potency, µM (titrated, usually from 32.9 µM), hits mostly activators; calls by dose curve; note: nearly all actives have a fitted effect of over 55% in size
Tb PYK inh – inhibitors of Trypanosoma brucei pyruvate kinase | TbPYK enzyme, Kinase-Glo Plus ATP luminescence, 45 min | Potency, µM (titrated, usually from 76.8 µM), most hits filed as inhibitors | hit rate 0.12% among 410,000 | AID 624173; note: nearly all actives have a fitted effect of over 50% in size
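Luminescent Kinase-Glo Plus end-point after 45 min room-temperature reaction of T. brucei pyruvate kinase started with 130 uM ADP (final). Buffer TEA 50 mM pH 7.2 with KCl, MgCl2, BSA, Tween-20; titration-based qHTS with fitted concentration-effect curves.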
Numbers stand for hits; - = inactive; ? = inconclusive; . = no result given; [ ] = dose if it differs, or a comment. Rows were chosen to be rich in hits. Some 3.3% of all compounds tested hit in one or more screens of this group. Unless noted, calls come from the whole dose curve; as a rule, active = well fitted curve in the direction sought with a large enough effect; inconclusive = small, poorly fitted or top-dose-only effect, or another doubt; inactive = no such curve, though single readings can be large; an effect the other way counts as inactive or inconclusive.

SMILES	AmpC no deterg	Sm TGR block	AmpC inh detg	RE007 growth inh	SARS PLP yeast	Tb PYK inh
O=C1NC(=O)N(c2ccccc2F)C(=O)/C1=C/c1ccc(Sc2nc3ccccc3[nH]2)o1	-	7.1µM	-	?	-	?
CC(C)Cc1cc(C(=O)N2CCN(c3ccc(F)cc3)CC2)no1	0.32µM	-	-	-	-	-
NC(=O)c1nsc(C(=O)N(c2cccc(F)c2)C(C(=O)NCC2CCCO2)c2c[nH]c3ccccc23)c1N (stereo not given)	-	18µM	-	-	-	-
COc1ccccc1N1CCN(C(=O)c2cc(-c3ccco3)on2)CC1	-	56µM	-	-	-	-
Cc1ccc(/C=C/c2nc3ccccc3[nH]2)o1	-	3.55µM	-	-	-	?
COc1cc([N+](=O)[O-])c(OC)cc1SCc1n[nH]c(=S)n1-c1ccc(C)cc1	-	-	-	-	-	2.5µM
CC(=O)CC(=O)Nc1ccc(C(N)=O)cc1	-	-	-	-	-	-
COCCc1nn2c(=O)cc(COC(=O)COc3ccc(F)cc3)nc2s1	.	-	-	.	.	-
O=C(c1cnccn1)N1CCCC(N2CCN(c3cccc(Cl)c3)CC2)C1 (stereo not given)	-	89.1µM	-	-	-	-
COc1ccc(-c2nnc(NC(=O)c3ccc(F)cc3)o2)cc1	22µM	-	?	-	-	-
NS(=O)(=O)c1ccc(NC(=S)NCCc2ccccc2)cc1	-	.	-	-	-	?
CC(C)CN1C(=O)NC(NC(=O)c2ccco2)(C(F)(F)F)C1=O (stereo not given)	-	-	-	-	-	-
COC(=O)c1ccc(NC(=S)Nc2ccc3ccccc3c2)cc1	0.25µM	-	-	-	-	-
CC1CCN(C(=O)c2[nH]cnc2C(=O)Nc2nccs2)CC1	-	28µM	-	-	-	-
CC1CCN(c2c(NCC3CCC(C(=O)Nc4ccccn4)CC3)c(=O)c2=O)CC1 (stereo not given)	-	-	?	-	-	-
CC(=O)C1=C(C)NC(SCC(=O)c2ccc(Cl)cc2)=C(C#N)C1CC(C)C (stereo not given)	-	?	-	-	-	-
Cc1ccccc1C(=O)N1CCC(C(=O)N2CCN(c3ncccn3)CC2)CC1	-	-	-	-	-	-
COc1nc(-c2ccc(C)cc2)ccc1-c1noc(-c2ccc(C(C)(C)C)cc2)n1	.	-	-	.	.	-
CC(=O)c1ccc2c(c1)C1C(Cl)C(Sc3ccccc3[N+](=O)[O-])CC1C(C(=O)O)N2 (stereo not given)	-	?	?	-	-	-
Cc1ccc(/C=C/C(=O)O)cc1S(=O)(=O)Nc1ccc2c(c1)OCO2	-	-	-	-	-	-
Cc1cc(N2C(=O)CC(N3CCN(C(c4ccccc4)c4ccccc4)CC3)C2=O)no1 (stereo not given)	-	45µM	-	-	-	-
Cc1ccc(S(=O)(=O)CNC(=S)c2ccc3ccccc3c2)cc1	-	3.2µM	-	-	-	-
CCOc1cccc(=O)c2c(C)n(Cc3ccco3)c(C)c12	-	39.8µM	-	-[3.69 µM]	-	.
CC(C)CC(=O)Nc1cc(-c2ccccc2F)nn1-c1ccccc1	.	-	-	.	.	-
C/C(=N\NC(=O)c1nnn(-c2nonc2N)c1CN(C)c1ccccc1)c1cccc(O)c1	-	-	-	-	-	-
SMILES	AmpC no deterg	Sm TGR block	AmpC inh detg	RE007 growth inh	SARS PLP yeast	Tb PYK inh
Cc1ccc(Cl)cc1-n1c(=O)cc(N2CCN(c3ccc(F)cc3)CC2)[nH]c1=O	.	-	-	.	.	-
COc1ccccc1N1CCN(C(=O)c2cc3ccc4ccc(C)[nH]c4c3n2)CC1	.	-	-	.	.	-
CN=c1nc(-c2ccccc2)n(-c2ccccc2)s1	-	1.1µM	-	-	.	7.9µM
COc1cc(C(=O)NCC(c2cccnc2)N2CCc3ccccc32)cc(OC)c1OC (stereo not given)	.	-	-	.	.	-
CC(=O)c1ccc(-c2ccc(C(=O)Nc3nc(-c4ccccn4)cs3)o2)cc1	-	.	.	-	-	-
COc1ccc(CNC(=O)Cn2nc(C)c3nn(-c4ccc(Cl)cc4)c(C)c3c2=O)cc1	.	-	-	.	.	-
CC1CCc2c(sc(NC(=O)c3cc4nc(-c5ccc(Cl)cc5)cc(C(F)(F)F)n4n3)c2C#N)C1 (stereo not given)	.	-	-	.	.	-
CC(=O)Nc1ccc(S(=O)(=O)NC2(C(F)(F)F)C(=O)Nc3c2c(=O)[nH]c(=O)n3-c2ccc(C)cc2)cc1 (stereo not given)	.	-	-	.	.	-
CCOc1ccc2c(c1)c(C(C)=O)c(C)n2Cc1ccco1	-	10µM	-	-	-	-

Source: PubChem (National Center for Advancing Translational Sciences (NCATS))
